About 7,900 targets were measured; listed, in parts, are those with a hit and a random draw of the rest. About 0.6% of all pairs of compound and target were hits. Unmarked numbers belong to inactive results.

UniProt Q13464, sequence (Q13464 whole entry, looked up): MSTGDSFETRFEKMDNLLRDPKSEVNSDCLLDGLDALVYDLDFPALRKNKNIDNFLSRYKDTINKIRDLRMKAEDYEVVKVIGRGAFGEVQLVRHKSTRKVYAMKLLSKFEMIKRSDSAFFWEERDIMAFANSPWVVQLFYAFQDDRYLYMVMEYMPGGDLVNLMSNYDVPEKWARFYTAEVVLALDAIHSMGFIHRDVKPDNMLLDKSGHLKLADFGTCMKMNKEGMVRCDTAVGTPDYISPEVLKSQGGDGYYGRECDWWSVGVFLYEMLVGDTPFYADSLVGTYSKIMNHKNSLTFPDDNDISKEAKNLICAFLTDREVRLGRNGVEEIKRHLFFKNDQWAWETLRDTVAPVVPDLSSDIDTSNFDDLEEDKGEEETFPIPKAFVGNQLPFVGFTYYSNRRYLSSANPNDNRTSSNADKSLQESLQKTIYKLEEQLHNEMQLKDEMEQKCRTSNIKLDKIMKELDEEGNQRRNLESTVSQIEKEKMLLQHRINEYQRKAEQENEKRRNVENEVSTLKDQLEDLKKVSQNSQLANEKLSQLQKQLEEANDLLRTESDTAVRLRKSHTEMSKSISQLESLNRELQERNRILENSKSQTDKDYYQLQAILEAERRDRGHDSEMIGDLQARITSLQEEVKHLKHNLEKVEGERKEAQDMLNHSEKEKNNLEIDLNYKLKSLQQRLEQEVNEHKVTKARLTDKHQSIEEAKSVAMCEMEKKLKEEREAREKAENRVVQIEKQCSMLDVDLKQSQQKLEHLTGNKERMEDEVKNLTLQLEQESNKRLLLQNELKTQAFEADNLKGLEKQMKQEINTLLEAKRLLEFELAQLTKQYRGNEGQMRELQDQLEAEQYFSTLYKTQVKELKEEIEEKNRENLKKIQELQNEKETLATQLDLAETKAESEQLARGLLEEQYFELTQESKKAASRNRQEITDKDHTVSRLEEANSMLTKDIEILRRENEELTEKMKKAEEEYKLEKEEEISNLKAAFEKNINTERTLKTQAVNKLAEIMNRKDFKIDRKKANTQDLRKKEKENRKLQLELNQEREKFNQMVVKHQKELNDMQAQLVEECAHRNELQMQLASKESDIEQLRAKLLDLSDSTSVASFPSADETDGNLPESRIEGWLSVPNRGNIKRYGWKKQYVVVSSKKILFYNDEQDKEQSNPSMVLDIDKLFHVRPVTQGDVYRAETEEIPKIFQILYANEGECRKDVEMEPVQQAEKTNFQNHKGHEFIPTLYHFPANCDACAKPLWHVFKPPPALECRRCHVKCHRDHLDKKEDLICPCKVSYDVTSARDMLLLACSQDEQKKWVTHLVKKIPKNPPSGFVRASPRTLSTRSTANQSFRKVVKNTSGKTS
UniProt P46063, sequence (P46063 whole entry, looked up): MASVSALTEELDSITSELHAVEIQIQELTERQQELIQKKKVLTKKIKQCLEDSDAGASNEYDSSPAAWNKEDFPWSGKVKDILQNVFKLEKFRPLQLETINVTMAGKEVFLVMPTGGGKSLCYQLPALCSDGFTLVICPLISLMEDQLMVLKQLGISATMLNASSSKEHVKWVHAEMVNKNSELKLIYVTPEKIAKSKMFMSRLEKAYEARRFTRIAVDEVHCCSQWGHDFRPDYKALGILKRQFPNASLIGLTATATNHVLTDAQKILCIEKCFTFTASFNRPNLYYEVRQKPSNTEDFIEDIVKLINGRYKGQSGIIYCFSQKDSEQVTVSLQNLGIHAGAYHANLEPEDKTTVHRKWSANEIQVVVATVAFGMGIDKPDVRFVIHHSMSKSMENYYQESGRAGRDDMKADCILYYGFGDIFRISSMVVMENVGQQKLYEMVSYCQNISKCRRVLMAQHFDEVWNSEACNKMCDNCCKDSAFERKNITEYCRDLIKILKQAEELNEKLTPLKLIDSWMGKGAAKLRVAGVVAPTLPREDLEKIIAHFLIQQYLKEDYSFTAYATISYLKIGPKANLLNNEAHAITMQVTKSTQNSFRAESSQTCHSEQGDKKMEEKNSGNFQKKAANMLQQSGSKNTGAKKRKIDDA
UniProt Q8WXD2, sequence (Q8WXD2 whole entry, looked up): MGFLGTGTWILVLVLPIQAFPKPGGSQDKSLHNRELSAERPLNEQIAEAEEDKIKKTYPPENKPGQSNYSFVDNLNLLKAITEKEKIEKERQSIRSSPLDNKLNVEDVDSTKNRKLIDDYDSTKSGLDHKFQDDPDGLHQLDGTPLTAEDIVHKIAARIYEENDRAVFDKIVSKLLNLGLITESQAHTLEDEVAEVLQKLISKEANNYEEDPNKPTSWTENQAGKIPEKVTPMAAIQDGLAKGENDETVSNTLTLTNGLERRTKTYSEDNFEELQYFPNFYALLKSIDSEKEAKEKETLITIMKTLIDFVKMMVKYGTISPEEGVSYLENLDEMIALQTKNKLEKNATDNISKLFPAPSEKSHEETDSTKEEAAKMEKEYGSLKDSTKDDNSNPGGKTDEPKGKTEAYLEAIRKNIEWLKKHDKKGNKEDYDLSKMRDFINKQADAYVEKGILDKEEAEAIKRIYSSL
UniProt Q9BXP2, sequence (Q9BXP2 whole entry, looked up): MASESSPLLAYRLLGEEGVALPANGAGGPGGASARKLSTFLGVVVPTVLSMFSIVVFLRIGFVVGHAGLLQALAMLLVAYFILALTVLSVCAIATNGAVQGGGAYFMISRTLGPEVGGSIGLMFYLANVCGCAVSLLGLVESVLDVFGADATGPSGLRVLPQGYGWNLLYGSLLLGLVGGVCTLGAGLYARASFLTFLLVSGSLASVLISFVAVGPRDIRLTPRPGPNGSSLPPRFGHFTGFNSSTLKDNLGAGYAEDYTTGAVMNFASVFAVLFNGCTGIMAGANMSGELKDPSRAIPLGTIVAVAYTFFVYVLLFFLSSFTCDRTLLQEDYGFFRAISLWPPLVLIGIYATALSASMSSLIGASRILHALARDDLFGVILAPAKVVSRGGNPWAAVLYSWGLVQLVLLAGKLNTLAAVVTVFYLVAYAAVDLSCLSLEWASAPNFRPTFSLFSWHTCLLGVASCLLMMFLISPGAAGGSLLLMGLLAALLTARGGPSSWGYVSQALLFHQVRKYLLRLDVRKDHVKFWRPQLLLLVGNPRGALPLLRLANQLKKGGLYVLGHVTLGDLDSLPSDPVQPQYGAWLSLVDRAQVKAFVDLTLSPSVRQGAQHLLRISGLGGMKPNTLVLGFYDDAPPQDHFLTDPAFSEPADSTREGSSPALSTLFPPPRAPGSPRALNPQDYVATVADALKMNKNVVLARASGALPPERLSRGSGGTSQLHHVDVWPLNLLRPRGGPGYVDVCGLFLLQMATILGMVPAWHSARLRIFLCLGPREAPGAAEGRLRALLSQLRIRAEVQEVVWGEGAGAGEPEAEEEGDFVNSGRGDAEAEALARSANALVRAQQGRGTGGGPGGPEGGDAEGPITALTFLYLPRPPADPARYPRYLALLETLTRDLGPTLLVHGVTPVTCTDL
UniProt Q8N0T1, sequence (Q8N0T1 whole entry, looked up): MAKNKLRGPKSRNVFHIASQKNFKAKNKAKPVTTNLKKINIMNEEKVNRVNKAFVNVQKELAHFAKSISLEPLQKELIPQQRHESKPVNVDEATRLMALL
UniProt Q14493, sequence (Q14493 whole entry, looked up): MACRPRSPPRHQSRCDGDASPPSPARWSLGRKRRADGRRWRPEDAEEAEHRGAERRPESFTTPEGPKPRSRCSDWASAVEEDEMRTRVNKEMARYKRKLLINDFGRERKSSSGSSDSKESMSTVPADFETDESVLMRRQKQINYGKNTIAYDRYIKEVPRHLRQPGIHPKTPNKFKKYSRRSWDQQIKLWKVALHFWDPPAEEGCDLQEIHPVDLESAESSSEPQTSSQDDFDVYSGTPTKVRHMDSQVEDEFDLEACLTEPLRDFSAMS
UniProt Q5PRF9, sequence (Q5PRF9 whole entry, looked up): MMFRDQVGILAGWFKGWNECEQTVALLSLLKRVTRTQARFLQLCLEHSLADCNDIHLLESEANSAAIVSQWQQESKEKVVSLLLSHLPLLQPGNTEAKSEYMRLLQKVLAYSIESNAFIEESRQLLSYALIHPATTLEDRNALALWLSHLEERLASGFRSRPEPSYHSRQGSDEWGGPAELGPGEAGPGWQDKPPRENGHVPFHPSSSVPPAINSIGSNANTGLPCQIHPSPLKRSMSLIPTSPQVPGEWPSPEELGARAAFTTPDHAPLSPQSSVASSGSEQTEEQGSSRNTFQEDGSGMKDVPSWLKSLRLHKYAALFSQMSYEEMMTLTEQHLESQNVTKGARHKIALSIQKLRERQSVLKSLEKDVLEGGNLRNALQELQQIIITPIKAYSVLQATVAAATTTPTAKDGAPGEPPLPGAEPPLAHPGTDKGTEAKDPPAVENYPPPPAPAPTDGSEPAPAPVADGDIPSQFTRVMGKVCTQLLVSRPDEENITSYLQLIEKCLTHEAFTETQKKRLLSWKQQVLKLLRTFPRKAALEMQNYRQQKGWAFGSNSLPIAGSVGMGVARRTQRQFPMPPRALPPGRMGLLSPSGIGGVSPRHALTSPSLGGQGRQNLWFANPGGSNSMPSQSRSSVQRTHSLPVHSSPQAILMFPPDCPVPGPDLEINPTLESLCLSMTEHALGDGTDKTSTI
UniProt Q86UA6, sequence (Q86UA6 whole entry, looked up): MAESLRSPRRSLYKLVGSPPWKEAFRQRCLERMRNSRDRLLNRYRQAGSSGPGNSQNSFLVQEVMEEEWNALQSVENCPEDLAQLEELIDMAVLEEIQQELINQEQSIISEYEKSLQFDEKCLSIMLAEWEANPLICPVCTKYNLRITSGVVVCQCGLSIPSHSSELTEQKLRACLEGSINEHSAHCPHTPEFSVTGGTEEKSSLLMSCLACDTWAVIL
UniProt Q9UKM9, sequence (Q9UKM9 whole entry, looked up): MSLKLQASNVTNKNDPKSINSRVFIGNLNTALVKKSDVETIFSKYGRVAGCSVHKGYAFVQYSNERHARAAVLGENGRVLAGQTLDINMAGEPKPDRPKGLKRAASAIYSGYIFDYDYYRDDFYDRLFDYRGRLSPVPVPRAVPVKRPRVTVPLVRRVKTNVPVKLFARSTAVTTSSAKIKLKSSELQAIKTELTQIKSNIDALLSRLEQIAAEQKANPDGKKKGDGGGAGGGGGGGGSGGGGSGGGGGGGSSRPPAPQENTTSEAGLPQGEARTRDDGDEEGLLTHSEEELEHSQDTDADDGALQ

Compound in this assay: CC1=NC(=CC=C1)C2=C(N=C(N2)C(C)(C)C)C3=CC4=NC=CN=C4C=C3
In words: log2 fold change, soluble protein after heating vs DMSO (PISA); higher = thermal stabilisation; K562 cells, 10 uM, 30 min; active = over 0.2 and 3.5 SD of the protein, either way, in both replicates (recomputed). The essentials: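 Aliquots of K562 cells (2×10^6 cells/mL) treated with 10 μM compound for 30 min were heated for 3 min over 48°C-58°C. After pooling and extraction in PBS with 0.5% NP-40 at 4°C, soluble protein from a 21,000xg, 90 min spin was quantified by TMTpro 16plex LC-MS/MS with channel sums equalised. Thermal stability is expressed against control samples, from duplicates, as a log2 fold change.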
With SCAMP2 (UniProt H3BUB6), the log2 fold change was -0.1.
In the case of SIK3 (UniProt H0Y4E8), the log2 fold change is -0.066.
Take SCG3 (UniProt Q8WXD2): the log2 fold change is -0.05.
Take RCOR3 isoform 3 (UniProt Q9P2K3): the log2 fold change was 0.012.
For SAMD4B (UniProt Q5PRF9), the log2 fold change was -0.054.
Take SCAF8 isoform 2 (UniProt Q9UPN6): the log2 fold change is 0.076.
Consider RBM48 isoform 2 (UniProt Q5RL73), for which the log2 fold change is -0.007.
Take SASH1 (UniProt O94885): the log2 fold change is 0.01.
Regarding RBBP6 (UniProt Q7Z6E9), the log2 fold change is 0.127.
Consider RAF1 isoform 2 (UniProt P04049), for which the log2 fold change is -0.043.
Turning to RPS6KA3 (UniProt P51812), the log2 fold change is 0.01.
The value for RBM39 (UniProt Q14498) was 0.071.
For RPAIN isoform 8 (UniProt Q86UA6), the log2 fold change is 0.136.
The value for RALY (UniProt Q9UKM9) was 0.105; that for ROCK1 (UniProt Q13464) was -0.037.
As for RECQL (UniProt P46063), the log2 fold change was 0.039.
Turning to SH3GLB2 (UniProt Q9NR46), the log2 fold change is 0.033.
Next, RAB9A (UniProt P51151): 0.018; RAD50, A0A494C0Y7: -0.041.
As for SH2D1B (UniProt O14796), the log2 fold change was -0.011.
Consider SLBP (UniProt Q14493), for which the log2 fold change was 0.099.
The value for SERINC1 (UniProt Q9NRX5) was -0.021; that for RAB3IL1 (UniProt E9PK89) was 0.061; that for SCO2 (UniProt O43819) was -0.003.
The value for RUFY3 isoform 3 (UniProt Q7L099) was 0.038; that for RETSAT (UniProt Q6NUM9) was -0.037; that for SEC31A (UniProt O94979) was 0.019.
With RBIS (UniProt Q8N0T1), the log2 fold change was 0.023.
SLC12A9 (UniProt Q9BXP2): the log2 fold change is 0.005.
On to RNF167 (UniProt Q9H6Y7), for which the log2 fold change was 0.037.
Consider RCOR1 (UniProt Q9UKL0), for which the log2 fold change is 0.021.
On to SEC24A (UniProt O95486), for which the log2 fold change was 0.012.

The values are drawn from the supplement of paper PMC10849652.
